# Test results as given in PubChem BioAssay (NCATS).
# Inconclusive results are not listed. A call without a number means that no potency is given here. Calls of active or inactive are those of the source. Calls come from the whole dose curve; as a rule, active = well fitted curve in the direction sought with a large enough effect; inconclusive = small, poorly fitted or top-dose-only effect, or another doubt; inactive = no such curve, though single readings can be large; an effect the other way counts as inactive or inconclusive.
# Test system: not listed separately
# Test: Confirmation and Secondary Assay for Modulators of Hemoglobin Beta Chain Splicing at IVS2 705 locus (AID 930);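 note: HeLa cells stably expressing the EGFP-705 splicing reporter; GFP fluorescence per well restored by corrected splicing of the IVS2-705 intron in EGFP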
# Details: HeLa EGFP-705 splicing reporter, GFP fluorescence, 48 h; series mostly up to 46.1 µM
# Method in brief: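 Fluorescence gain (488 nm laser, 500-520 nm PMT) reflects restored correct splicing of a mutant IVS2-705 intron inside EGFP in stably transfected HeLa cells after 2-day compound treatment.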
row,SMILES,outcome
1,CC(CO)NC(=O)C1C=C2c3cccc4[nH]cc(c34)C[C@H]2N(C)C1 (stereo partly drawn),inactive
2,COc1c2c(c(CC=C(C)C)c3oc(=O)c(-c4ccc(O)cc4)c(O)c13)OC(C)(C)C=C2,inactive
3,CNNC,inactive
4,CC(=O)OC1C2CCC3C1(CC(O)[C@@]1(O)[C@@H](CC(O)C1(C)C)[C@]3(C)O)C[C@@]2(C)O (stereo partly drawn),inactive
5,OCC(O)Cc1ccc2c(c1)OCO2 (stereo not drawn),inactive
6,CC1(C)C(C(Cl)Cl)C2(Cl)C(Cl)C(Cl)C1(Cl)C2(Cl)Cl (stereo not drawn),inactive
7,COC(=O)[C@]1(C)CC[C@@]2(C)CC[C@@]3(C)C4=CC=C5C(=CC(=O)C(O)=C5C)[C@@]4(C)CC[C@@]3(C)C2C1 (stereo partly drawn),inactive
8,CC1CC(C)C(=O)[C@H](C(O)CC2CC(=O)NC(=O)C2)C1 (stereo partly drawn),inactive
9,CCC1C2CC3C4N(C)c5ccccc5[C@]45CC(C2C5O)N3C1O (stereo partly drawn),inactive
10,COc1ccc(C(=O)O)cc1OC,inactive
11,C=CCN1CC[C@]23c4c5ccc(O)c4OC2C(=O)CC[C@]3(O)C1C5 (stereo partly drawn),inactive
12,CCC1C(=O)OC[C@H]1Cc1cncn1C (stereo partly drawn),inactive
13,NC1C[C@H]1c1ccccc1 (stereo partly drawn),inactive

# Target: Ubiquitin carboxyl-terminal hydrolase 1 (Homo sapiens) (UniProt O94782)
# Sequence (O94782 whole entry, looked up): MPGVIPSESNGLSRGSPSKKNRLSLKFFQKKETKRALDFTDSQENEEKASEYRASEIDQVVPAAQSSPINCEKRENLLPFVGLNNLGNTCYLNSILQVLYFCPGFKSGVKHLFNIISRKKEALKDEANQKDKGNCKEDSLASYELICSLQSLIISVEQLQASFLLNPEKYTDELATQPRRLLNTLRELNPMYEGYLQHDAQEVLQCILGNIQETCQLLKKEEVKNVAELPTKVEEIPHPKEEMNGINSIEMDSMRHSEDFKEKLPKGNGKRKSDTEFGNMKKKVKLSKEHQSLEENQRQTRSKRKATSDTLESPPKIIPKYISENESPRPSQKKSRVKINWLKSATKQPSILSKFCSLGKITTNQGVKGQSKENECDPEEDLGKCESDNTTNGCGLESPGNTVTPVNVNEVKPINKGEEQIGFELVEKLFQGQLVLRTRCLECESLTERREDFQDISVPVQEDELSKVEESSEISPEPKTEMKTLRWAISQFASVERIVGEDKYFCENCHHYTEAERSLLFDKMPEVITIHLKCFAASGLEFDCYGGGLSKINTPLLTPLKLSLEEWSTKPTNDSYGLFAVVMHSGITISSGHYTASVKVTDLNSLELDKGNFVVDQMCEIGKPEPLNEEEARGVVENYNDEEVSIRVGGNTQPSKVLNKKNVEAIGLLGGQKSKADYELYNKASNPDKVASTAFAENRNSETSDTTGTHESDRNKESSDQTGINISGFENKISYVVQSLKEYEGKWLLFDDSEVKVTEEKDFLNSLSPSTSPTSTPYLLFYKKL
# Test: Inhibitors of USP1/UAF1: Pilot qHTS (AID 504865); note: nearly all actives have a fitted effect of over 35% in size; note: potency is the fitted concentration of half-maximal effect
# Details: purified USP1/UAF1, Ub-rhodamine cleavage fluorescence; series mostly up to 114 µM
# Method in brief: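 Kinetic fluorescence assay: 1nM USP1/UAF1, 15 min compound preincubation, then 150nM Ub-Rho; 480/540 nm.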
row,SMILES,Potency
1,CC[C@]1(O)CC(O[C@@H]2CC(N(C)C)C(O)C(C)O2)c2c(cc3c(c2O)C(=O)c2c(O)cccc2C3=O)C1C(=O)OC (stereo partly drawn),56.2 µM (active)
2,CC(CO)NC(=O)C1C=C2c3cccc4[nH]cc(c34)C[C@H]2N(C)C1 (stereo partly drawn),inactive
3,COc1c2c(c(CC=C(C)C)c3oc(=O)c(-c4ccc(O)cc4)c(O)c13)OC(C)(C)C=C2,79.4 µM (active)
4,CNNC,inactive
5,CC(=O)OC1C2CCC3C1(CC(O)[C@@]1(O)[C@@H](CC(O)C1(C)C)[C@]3(C)O)C[C@@]2(C)O (stereo partly drawn),inactive
6,OCC(O)Cc1ccc2c(c1)OCO2 (stereo not drawn),inactive
7,CC1(C)C(C(Cl)Cl)C2(Cl)C(Cl)C(Cl)C1(Cl)C2(Cl)Cl (stereo not drawn),inactive
8,COC(=O)[C@]1(C)CC[C@@]2(C)CC[C@@]3(C)C4=CC=C5C(=CC(=O)C(O)=C5C)[C@@]4(C)CC[C@@]3(C)C2C1 (stereo partly drawn),44.7 µM (active)
9,CC1CC(C)C(=O)[C@H](C(O)CC2CC(=O)NC(=O)C2)C1 (stereo partly drawn),inactive
10,CCC1C2CC3C4N(C)c5ccccc5[C@]45CC(C2C5O)N3C1O (stereo partly drawn),inactive
11,C=CCO[C@@H](Cn1ccnc1)c1ccc(Cl)cc1Cl,inactive
12,COc1ccc(C(=O)O)cc1OC,inactive
13,C=CCN1CC[C@]23c4c5ccc(O)c4OC2C(=O)CC[C@]3(O)C1C5 (stereo partly drawn),inactive
14,CCC1C(=O)OC[C@H]1Cc1cncn1C (stereo partly drawn),inactive
15,NC1C[C@H]1c1ccccc1 (stereo partly drawn),inactive
